Assay results as given in PubChem BioAssay AID456 (Sanford-Burnham Center for Chemical Genomics, 2006).
Hit rate of the full screen: of about 10,000 compounds, about 25 (0.2%) were called active. For the sample, actives were picked, then their nearest neighbours and some compounds at random. Measured potencies and affinities stand elsewhere. A number with no mark means an inactive call.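 The calls were made as follows: active = top tenth filtered wells with inhibition above zero that passed visual or statistical confirmation; inactive = the rest, including hits rejected on review.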

Test: suppression of endothelial VCAM-1 upregulation – imaging, high-content imaging, pooled HUVEC, TNFa stimulus (AID 456);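 as to inhibition: VCAM-1 immunofluorescence minus red nonspecific channel after plate median normalization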
Conditions: HUVEC TNFa-induced VCAM-1 surface expression, immunofluorescence imaging;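 compounds screened at 5 µM final in the well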

| Compound | inhibition |
| --- | --- |
| Cc1cccc(N2CCN(C(=O)CCn3c(=S)[nH]c4cc5c(cc4c3=O)OCO5)CC2C)c1 (centres undefined) | inactive |
| CCOc1ccc(-c2cc(C(=O)N3CCN(c4ccccn4)CC3)c3ccccc3n2)cc1 | inactive |
| Cc1ccc(NC(=O)c2ccco2)c(NC(=O)CN2C(=O)c3ccccc3C2=O)c1 | inactive |
| Cc1nnc(NC(=O)c2ccccc2F)s1 | inactive |
| CCSc1oc(-c2cccs2)nc1S(=O)(=O)c1ccccc1 | inactive |
| COc1ccc(Br)cc1S(=O)(=O)N1CCOCC1 | inactive |
| CSc1ncc(Cl)c(C(=O)Nc2ccc(S(=O)(=O)N3CCOCC3)cc2)n1 | inactive |
| CN(c1ccccc1)C(c1ccc(F)cc1)c1nnnn1CC1CCCO1 (centres undefined) | inactive |
| Cc1occc1C(=O)N1CCN(Cc2ccccc2)CC1 | inactive |
| CC1CC(C)CN(Cc2nc3c(c(=O)n(C)c(=O)n3C)n2Cc2ccccc2Cl)C1 (centres undefined) | inactive |
| CCN(CC)CCn1c(=N)n(CCO)c2ccccc21 | inactive |
| CC1=C(C(=O)OC2CCCCC2)C(c2ccc(C)o2)C2=C(CC(C)(C)CC2=O)N1 (centres undefined) | inactive |
| CCC(C)(C)n1nnnc1C(c1ccc(OC)c(OC)c1)N1CCN(c2ccccc2)CC1 (centres undefined) | inactive |
| O=C(c1cnn2c(C(F)F)cc(-c3ccccc3)nc12)N1CCN2CCCC2C1 (centres undefined) | inactive |
| COc1cc(CNc2ccc(N3CCOCC3)c(C(=O)O)c2)ccc1OCC(N)=O | inactive |
| CCn1c(-c2cc(Br)ccc2O)n[nH]c1=S | inactive |
| CCOC(=O)c1cc2c(=O)n3ccccc3nc2n(CC(C)C)c1=NC(=O)c1ccco1 | inactive |
| O=C(CC(SCCO)c1ccc2c(c1)OCO2)c1ccco1 (centres undefined) | inactive |
| COc1ccc(N2CCN(Cc3nc(-c4ccc(Cl)cc4Cl)no3)CC2)cc1 | inactive |
| Cn1c(=O)c2c(nc(SCCCC#N)n2Cc2ccccc2F)n(C)c1=O | inactive |
| COc1ccc2cc(CN(CCO)C(=O)c3ccccc3F)c(=O)[nH]c2c1 | inactive |
| Nc1nc(CN2CCOCC2)cs1 | inactive |
| O=C(c1nn2cccnc2c1Cl)N1CCN(c2ccccc2)CC1 | inactive |
| CC(C)(C)OC(=O)N1CCC(C(=O)N2CCCCCC2)CC1 | inactive |
| Cc1cc(Cl)ccc1NC(=O)CSc1nnc(Cc2cccs2)n1Cc1ccco1 | inactive |

| Compound | inhibition |
| --- | --- |
| COc1ccc2oc(C)c(C(=O)Cn3ccnc3)c2c1 | inactive |
| CCOc1ccc(N(CC(=O)Nc2ccc(C)c(C)c2)S(=O)(=O)c2c(C)noc2C)cc1 | inactive |
| COc1ccccc1N1CC(C(=O)Nc2cccc(C(=O)O)c2)CC1=O (centres undefined) | inactive |
| COc1ccccc1N1CCN(C(=O)C(Cc2ccccc2)NC(=O)C2CCCCC2)CC1 (centres undefined) | inactive |
| CCOC(=O)c1sc(N)c(C(=O)OCC)c1COC(=O)C1CC(=O)N(Cc2ccco2)C1 (centres undefined) | inactive |
| Cc1nc2sccn2c(=O)c1CCN1CCC(=C(c2ccc(F)cc2)c2ccc(F)cc2)CC1 | 87.2% |
| Cc1ccc(N2CCN(C(=S)c3ccc(N(C)C)cc3)CC2)cc1 | inactive |
| CN(C)c1ccc(NC(=O)CSCc2nc3c(nnn3Cc3ccc(F)cc3)c(=O)[nH]2)cc1 | inactive |
| Cc1n[nH]c(C)c1S(=O)(=O)N1CCCCCC1 | inactive |
| C=CCn1c(SCC(=O)NCC2CCCO2)nnc1C1CCCCC1 (centres undefined) | inactive |
| CN(C)S(=O)(=O)c1ccc(Oc2ccc(S(=O)(=O)N(C)C)cc2)cc1 | inactive |
| CCS(=O)(=O)c1nc2ccccc2n1Cc1ccccc1Cl | inactive |
| Cc1cc(NS(=O)(=O)c2ccc(NC(=O)C(C)N3C(=O)c4ccccc4C3=O)cc2)nc(C)n1 (centres undefined) | inactive |
| Cc1ccc(-c2[nH]nc3c2C(c2ccc(OC(=O)N4CCOCC4)cc2)C(C#N)=C(N)O3)cc1 (centres undefined) | inactive |
| CCOC(=O)Cc1nnc(NC(=O)c2ccccc2OCC)s1 | inactive |
| COc1cccc(NC(=O)CN2CCN(c3ccccc3F)CC2)c1 | inactive |
| CNCCCN1c2ccccc2CCc2ccccc21 | inactive |
| O=S(=O)(NCCCCCNS(=O)(=O)c1ccccc1)c1ccccc1 | inactive |
| COc1ccc(CCNC(=O)C2CCN(Cc3nc(-c4cccc(Cl)c4)oc3C)CC2)cc1OC | 76.3% |
| Cn1c(=O)c2c(nc(SCCCC#N)n2Cc2c(F)cccc2Cl)n(C)c1=O | 72.9% (active) |
| Cc1cccc(-c2nnc(SCC#N)n2-c2cccc(Cl)c2)c1 | inactive |
| Cc1ccc2nc(C(F)(F)F)c(C#N)c(N)c2c1 | 74.6% (active) |
| COc1cc(NS(=O)(=O)N2CCCC2)cc(OC)c1OC | inactive |
| CC1Cc2ccccc2N1C(=O)CSc1nnc2n1C(C)(C)Cc1ccccc1-2 (centres undefined) | inactive |
| Cc1ccc(NC(=O)CCC(=O)O)cc1F | inactive |

| Compound | inhibition |
| --- | --- |
| CCOc1ccc(Nc2nc(Cc3nnc(SCC(N)=O)o3)cs2)cc1 | inactive |
| CCOC(=O)CNC(=O)c1c(C)nn(-c2ccccc2)c1Cl | inactive |
| CN(C)CCCN1c2ccccc2Sc2ccccc21 | inactive |
| CCOC(=O)N1CCC(N2C(=O)c3ccccc3C2Nc2ccccc2C)CC1 (centres undefined) | inactive |
| O=S(=O)(Nc1ccccn1)c1ccc(Oc2ccccc2)cc1 | inactive |
| Cn1ccnc1SCC(=O)Nc1ccc2ccccc2c1 | inactive |
| CCCN1C=CC(=C2C(=O)c3ccccc3C2=O)C=C1 | inactive |
| Cc1ccc(Cc2c(C)nc3c(C(=O)O)cnn3c2C)cc1 | inactive |
| Cc1ccccc1-c1nc(CN2CCC(C(=O)N3CCC(C(N)=O)CC3)CC2)c(C)o1 | inactive |
| CC(C(=O)N1c2ccc(F)cc2CCC1C)N1C(=O)c2ccccc2C1=O (centres undefined) | inactive |
| CCOC(=O)N1CCC(N2C(=O)c3ccccc3C2Nc2cc(Cl)c(OC)cc2OC)CC1 (centres undefined) | 72.7% (active) |
| Cc1ccc(-c2ccc(=O)n(CC(=O)NCCCN3CCCCC3C)n2)cc1 (centres undefined) | inactive |
| c1cc(C(c2nnnn2C2CCCC2)N2CCOCC2)ccn1 (centres undefined) | inactive |
| O=C(NCCN1CCOCC1)C1CC(=O)N(c2ccc(F)c(Cl)c2)C1 (centres undefined) | inactive |
| CCN(CC)C(=O)CSc1nnc([C@@H](N)Cc2ccccc2)o1 | inactive |
| CCOC(=O)c1sc(NS(=O)(=O)c2ccc(NC(C)=O)cc2)nc1C | inactive |
| O=C(Nc1ccc(N2CCOCC2)c(Cl)c1)c1ccc(Br)o1 | inactive |
| COC(=O)CCN(C(=O)c1ccc2c(c1)OCO2)c1ccccn1 | inactive |
| CCOC(=O)c1ccc(NC(=O)CSCc2ccco2)cc1 | inactive |
| Cc1cc(C)nc(SC2=CS(=O)(=O)c3ccccc32)n1 | 99.6% |
| CCOc1ccc2cc(C#N)c(SCC(=O)N3CCOCC3)nc2c1 | inactive |
| O=c1[nH]c(NCc2ccccc2)nc2c1CCCC2 | inactive |
| CCOC(=O)c1ccccc1NC1c2ccccc2C(=O)N1C1CCN(C(=O)OCC)CC1 (centres undefined) | inactive |
| COc1ccc(Cl)c(NC(=O)NCCN2CCN(c3ccccc3)CC2)c1 | inactive |
